Where a name gives a salt, the structure may show the parent alone. ± gives the standard deviation of the averaged measurements.

The first assay deals with E. coli TESEC Mtb DapB. Nature of the assay: growth (OD600 after 10 h); higher = more growth (less inhibition). As to conditions: arabinose induction (level): High; compound 0.1 mM; raw OD600 reference: median of DMSO wells […], cell-free background 0.041. How it is done:
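TESEC E. coli strains in which the native enzyme is deleted and replaced by arabinose-inducible Mtb Asd, DapB, CysH or TrpD, each grown in its selective medium. Strains were screened against the Prestwick library at 0.1 mM and 1% DMSO in 384-well format at low and high arabinose induction. Growth is read as OD600 after 10 h in triplicate.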
In turn, `COc1ccc([C@@H]2CC(=O)c3c(O)cc(O[C@@H]4O[C@H](CO[C@@H]5O[C@@H](C)[C@H](O)[C@@H](O)[C@H]5O)[C@@H](O)[C@H](O)[C@H]4O)cc3O2)cc1O` [Hesperidin] displayed a growth of 0.188 ± 0.011.
On the same count and under the same terms, for `C[C@H]1O[C@H](O[C@H]2[C@H](O)[C@@H](O)[C@@H](O[C@@H]([C@H](O)[C@@H](O)C=O)[C@H](O)CO)O[C@@H]2CO)[C@H](O)[C@@H](O)[C@@H]1N[C@H]1C=C(CO)[C@@H](O)[C@H](O)[C@H]1O` [Acarbose] the value was 0.196 ± 0.018.
For the compound `CCOC(=O)N1CCC(=C2c3ccc(Cl)cc3CCc3cccnc32)CC1` [Loratadine], the growth came out at 0.195 ± 0.0081.
`CN(C)CCN1C(=O)c2ccccc2N(C)c2ccccc21` [Dibenzepine hydrochloride] showed a growth of 0.165 ± 0.012.
On the same count and under the same terms, then `CC[C@@]1(O)C(=O)OCc2c1cc1n(c2=O)Cc2cc3c(CN(C)C)c(O)ccc3nc2-1` [Topotecan], with 0.202 ± 0.067; and `COC1=CC(=O)C[C@@H](C)[C@]12Oc1c(Cl)c(OC)cc(OC)c1C2=O` [Griseofulvin], with 0.174 ± 0.0029; and `O=C(NCCO[N+](=O)[O-])c1cccnc1` [Nicorandil], with 0.191 ± 0.0086.
In turn, `CCCCC1C(=O)N(c2ccccc2)N(c2ccccc2)C1=O` [Phenylbutazone] showed a growth of 0.141 ± 0.0096.
Still for that read-out and setting: then `CC(Oc1c(Cl)cccc1Cl)C1=NCCN1` (stereo not given) [Lofexidine], with 0.205 ± 0.013; and `CC(C[N+](C)(C)C)OC(N)=O` (stereo not given) [Bethanechol chloride], with 0.2 ± 0.024.
Compound `O=C(Nc1cccc2c(=O)cc(-c3nnn[nH]3)oc12)c1ccc(OCCCCc2ccccc2)cc1` [Pranlukast] registered a growth of 0.158 ± 0.014.
For the compound `COc1ccc(C(=O)NCc2cccnc2)cc1C(=O)NCc1cccnc1` [Picotamide monohydrate], the growth stood at 0.189 ± 0.0065.
`CCOC(=O)C(C)(C)Oc1ccc(Cl)cc1` [Clofibrate]: the growth was 0.19 ± 0.015.
On the same count and under the same terms, for `CCN(CC)C(=O)Nc1ccc(OCC(O)CNC(C)(C)C)c(C(C)=O)c1` (stereo not given) [Celiprolol HCl] the value was 0.192 ± 0.009; for `NS(=O)(=O)c1cc(Cl)c(Cl)c(S(N)(=O)=O)c1` [Dichlorphenamide], 0.213 ± 0.007.
The compound `C[C@](N)(Cc1ccc(O)c(O)c1)C(=O)O` [Methyldopa (L,-)] came in with a growth of 0.187 ± 0.0082.
Compound `O=C(O)COCCN1CCN(C(c2ccccc2)c2ccc(Cl)cc2)CC1` (stereo not given) [Cetirizine dihydrochloride] displayed a growth of 0.168 ± 0.013.
Still for that read-out and setting: for `CC[C@H]1OC(=O)C[C@@H](O)[C@H](C)[C@@H](O[C@@H]2O[C@H](C)[C@@H](O[C@H]3C[C@@](C)(O)[C@@H](O)[C@H](C)O3)[C@H](N(C)C)[C@H]2O)[C@@H](CC=O)C[C@@H](C)C(=O)/C=C/C(C)=C/[C@@H]1CO[C@@H]1O[C@H](C)[C@@H](O)[C@@H](OC)[C@H]1OC` [Tylosin] the value was 0.0739 ± 0.0012; for `Cc1cnc(C(=O)NCCc2ccc(S(=O)(=O)NC(=O)NC3CCCCC3)cc2)cn1` [Glipizide], 0.199 ± 0.032.
Still for that read-out and setting: for `C[N+]1(C)CCC(OC(=O)C(O)(c2ccccc2)C2CCCC2)C1` (stereo not given) [Glycopyrrolate] the value was 0.194 ± 0.025.

Still in this assay, the particulars now being: arabinose induction (level): Low; compound 0.1 mM; raw OD600 reference: median of DMSO wells 0.227, cell-free background 0.041.
As for `COc1ccc([C@@H]2CC(=O)c3c(O)cc(O[C@@H]4O[C@H](CO[C@@H]5O[C@@H](C)[C@H](O)[C@@H](O)[C@H]5O)[C@@H](O)[C@H](O)[C@H]4O)cc3O2)cc1O` [Hesperidin], the growth came out at 0.251 ± 0.034.
Compound `C[C@H]1O[C@H](O[C@H]2[C@H](O)[C@@H](O)[C@@H](O[C@@H]([C@H](O)[C@@H](O)C=O)[C@H](O)CO)O[C@@H]2CO)[C@H](O)[C@@H](O)[C@@H]1N[C@H]1C=C(CO)[C@@H](O)[C@H](O)[C@H]1O` [Acarbose] came in with a growth of 0.236 ± 0.037.
Consider `CCOC(=O)N1CCC(=C2c3ccc(Cl)cc3CCc3cccnc32)CC1` [Loratadine], for which the growth came to 0.179 ± 0.0076.
On to `CN(C)CCN1C(=O)c2ccccc2N(C)c2ccccc21` [Dibenzepine hydrochloride], for which the growth was determined as 0.187 ± 0.0044.
`CC[C@@]1(O)C(=O)OCc2c1cc1n(c2=O)Cc2cc3c(CN(C)C)c(O)ccc3nc2-1` [Topotecan] displayed a growth of 0.178 ± 0.014.
With `COC1=CC(=O)C[C@@H](C)[C@]12Oc1c(Cl)c(OC)cc(OC)c1C2=O` [Griseofulvin], the growth is 0.233 ± 0.022.
`O=C(NCCO[N+](=O)[O-])c1cccnc1` [Nicorandil]: the growth worked out at 0.209 ± 0.023.
Still for that read-out and setting: then `CCCCC1C(=O)N(c2ccccc2)N(c2ccccc2)C1=O` [Phenylbutazone], with 0.152 ± 0.006.
As to `CC(Oc1c(Cl)cccc1Cl)C1=NCCN1` (stereo not given) [Lofexidine], the growth stood at 0.206 ± 0.012.
As for `CC(C[N+](C)(C)C)OC(N)=O` (stereo not given) [Bethanechol chloride], the growth was determined as 0.242 ± 0.025.
Same read-out and setting: then `O=C(Nc1cccc2c(=O)cc(-c3nnn[nH]3)oc12)c1ccc(OCCCCc2ccccc2)cc1` [Pranlukast], with 0.195 ± 0.015; and `COc1ccc(C(=O)NCc2cccnc2)cc1C(=O)NCc1cccnc1` [Picotamide monohydrate], with 0.228 ± 0.034.
With `CCOC(=O)C(C)(C)Oc1ccc(Cl)cc1` [Clofibrate], the growth was found to be 0.236 ± 0.041.
On to `CCN(CC)C(=O)Nc1ccc(OCC(O)CNC(C)(C)C)c(C(C)=O)c1` (stereo not given) [Celiprolol HCl], for which the growth was determined as 0.264 ± 0.058.
For the compound `NS(=O)(=O)c1cc(Cl)c(Cl)c(S(N)(=O)=O)c1` [Dichlorphenamide], the growth worked out at 0.256 ± 0.026.
`C[C@](N)(Cc1ccc(O)c(O)c1)C(=O)O` [Methyldopa (L,-)] returned a growth of 0.226 ± 0.022.
On the same count and under the same terms, then `O=C(O)COCCN1CCN(C(c2ccccc2)c2ccc(Cl)cc2)CC1` (stereo not given) [Cetirizine dihydrochloride], with 0.199 ± 0.019.
Still for that read-out and setting: then `CC[C@H]1OC(=O)C[C@@H](O)[C@H](C)[C@@H](O[C@@H]2O[C@H](C)[C@@H](O[C@H]3C[C@@](C)(O)[C@@H](O)[C@H](C)O3)[C@H](N(C)C)[C@H]2O)[C@@H](CC=O)C[C@@H](C)C(=O)/C=C/C(C)=C/[C@@H]1CO[C@@H]1O[C@H](C)[C@@H](O)[C@@H](OC)[C@H]1OC` [Tylosin], with 0.0754 ± 0.0056.
Same read-out and setting: then `Cc1cnc(C(=O)NCCc2ccc(S(=O)(=O)NC(=O)NC3CCCCC3)cc2)cn1` [Glipizide], with 0.256 ± 0.042.
In the case of `C[N+]1(C)CCC(OC(=O)C(O)(c2ccccc2)C2CCCC2)C1` (stereo not given) [Glycopyrrolate], the growth was found to be 0.196 ± 0.011.

For the origin of these results see the supplement of paper PMC9262897, “Low-cost anti-mycobacterial drug discovery using engineered E. coli” (Nature Communications, 2022).
